A selection: hits, their analogues and other compounds. The true share with any hit is near 18%.
DT40 TDP1 CPT: qHTS for Inhibitors of human tyrosyl-DNA phosphodiesterase 1 (TDP1): qHTS in cells in presence of CPT; chicken DT40 Tdp1-/-;hTDP1 cells + 20 nM CPT, ATP luminescence, 48 h; Potency, µM (top dose mostly 46.2 µM), for the others: top-dose activity change, negative = growth inhibition, hits mostly inhibitors; actives 12% (n = 420,000); AID 686979, 2013; also: potency is read from the fitted curve at half-maximal effect; nearly all actives have a fitted effect of over 55% in size
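Chicken DT40 Tdp1-/- cells complemented with human TDP1, 400 cells/well, exposed to compounds plus 20 nM camptothecin for at least 48 h at 37 C; viability read as ATP content by CellTiter-Glo luminescence.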
DT40 TDP1 no CPT: qHTS for Inhibitors of human tyrosyl-DNA phosphodiesterase 1 (TDP1): qHTS in cells in absence of CPT. DT40 Tdp1-/- hTDP1 cells, no CPT, ATP luminescence, 48 h. Potency, µM (series often up to 46.2 µM), without a hit: at the top dose activity change, negative = growth inhibition, most hits filed as inhibitors. actives 15% (n = 420,000); also: potency is read from the fitted curve at half-maximal effect; nearly all actives have a fitted effect of over 55% in size
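DT40 Tdp1-/-;hTDP1 cells, no CPT (DMSO vehicle only), 400 cells/well; compounds pin-transferred; ≥48 hr, 37 °C; CellTiter-Glo 30 min RT dark, luminescence read.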
IL1B secr inh: qHTS for Inhibitors of Inflammasome Signaling: IL-1-beta AlphaLISA Primary Screen. THP-1 LPS/ATP IL-1B secretion, AlphaLISA, 16 h; hits give low values. activity change, % at 57.5 µM. actives 4.7% (n = 360,000). AID 743279, 2014; in the data active = activity change below about -50%; inconclusive = mostly about -30% to -49%
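THP-1 cells pretreated 1 hr with compounds (up to 57.5 uM final), then stimulated with LPS (250 ng/mL final) plus ATP (1.25 mM final); secreted IL-1B measured by AlphaLISA after 16 hr, decreased signal indicating inhibition.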
Six1-Eya2 inh: qHTS Assay for Inhibitors of the Six1/Eya2 Interaction. Homeobox protein SIX1 (Homo sapiens) + Protein phosphatase EYA2 (Homo sapiens), …. AlphaScreen GST-Six1/His-Eya2 binding, biochemical; hits give low values. actives 0.56% (n = 360,000). activity change, % (test concentration not listed); in the data active = activity change below about -65%; inconclusive = mostly about -30% to -63%
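Homogeneous AlphaScreen proximity assay pairing GST-Six1 with His-tagged Eya2 (added as 5X mix: 250 nM and 500 nM) in 50 mM Tris pH 8.0, 300 mM NaCl, 1 mM TCEP. Glutathione donor and nickel acceptor beads; 1 h, 37 °C, dark.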
TDP1 block: qHTS Assay for Inhibitors of Tyrosyl-DNA Phosphodiesterase (TDP1); actives 0.28% (n = 350,000); recombinant TDP1, AlphaScreen DNA substrate cleavage; Tyrosyl-DNA phosphodiesterase 1 (Homo sapiens), Q9NUW8; Potency, µM (top dose mostly 130 µM), inactives show top-dose activity change, negative = inhibition, usual class: inhibitors; also: potency is read from the fitted curve at half-maximal effect; nearly all actives have a fitted effect of over 40% in size
Target sequence (Q9NUW8 whole entry, looked up): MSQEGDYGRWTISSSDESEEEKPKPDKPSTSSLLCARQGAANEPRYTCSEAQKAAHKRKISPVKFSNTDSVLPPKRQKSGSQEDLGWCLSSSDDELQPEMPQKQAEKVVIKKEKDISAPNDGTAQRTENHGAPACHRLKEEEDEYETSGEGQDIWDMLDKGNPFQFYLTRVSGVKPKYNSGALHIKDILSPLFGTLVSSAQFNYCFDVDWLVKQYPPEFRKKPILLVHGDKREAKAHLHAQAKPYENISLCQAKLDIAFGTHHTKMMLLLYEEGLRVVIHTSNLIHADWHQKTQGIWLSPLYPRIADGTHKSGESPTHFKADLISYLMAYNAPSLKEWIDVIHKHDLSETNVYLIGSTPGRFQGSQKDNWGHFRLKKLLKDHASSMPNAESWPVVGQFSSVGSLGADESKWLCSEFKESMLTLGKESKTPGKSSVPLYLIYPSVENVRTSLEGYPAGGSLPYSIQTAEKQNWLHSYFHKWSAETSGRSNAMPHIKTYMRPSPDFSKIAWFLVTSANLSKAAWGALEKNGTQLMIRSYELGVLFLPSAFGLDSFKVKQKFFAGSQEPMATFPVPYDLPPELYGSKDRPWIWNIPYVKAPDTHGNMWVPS
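E. coli-derived human Tdp1, 1 nM final. Cpd preinc 15 min RT; substrate 15 nM final, 5 min RT; AS bead mix 10 ug/ml final, 10 min RT. Signal loss = tyrosine-FITC cleavage. No-enzyme wells = max signal.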
CtBP-E1A blk: qHTS Assay for Inhibitors of the CtBP/E1A Interaction. actives 0.49% (n = 340,000). AlphaScreen GST-E1A/His-CtBP binding, 1536-well; hits give low values. AID 651724, 2012. activity change, % (no concentration beside the values); in the data active = activity change below about -65%; inconclusive = mostly about -30% to -63%
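GST-E1A and His-tagged CtBP (125 nM each as 5X stock) were preincubated with pin-transferred compound for 2 h at 37 °C in the dark, then glutathione donor and nickel acceptor beads were added for 1 h before AlphaScreen reading.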
* = called active by the depositor; ? = inconclusive; · = no result shown. Unless noted, calls follow the shape of the dose curve; as a rule, active = well fitted curve in the direction sought with a large enough effect; inconclusive = small, poorly fitted or top-dose-only effect, or another doubt; inactive = no such curve, though single readings can be large; an effect the other way counts as inactive or inconclusive. % is scaled to controls: 0 for no effect and ±100 for the full control effect.

SMILES | DT40 TDP1 CPT | DT40 TDP1 no CPT | IL1B secr inh | Six1-Eya2 inh | TDP1 block | CtBP-E1A blk
COCCn1c(=NC(=O)/C=C/c2cccs2)sc2cc(NC(C)=O)ccc21 | ? | 23µM* | 0 | 6 | 3% | -8
CCOc1ccc(NC(=O)CCC(=O)Nc2cc(OC)c(NC(=O)c3ccco3)cc2OC)cc1 | 11% | -18% | 4 | -11 | · | -18
CS(=O)(=O)c1ccccc1C(=O)Nc1ccc(S(=O)(=O)N2CCCC2)cc1 | ? | -16% | 19 | 1 | 0% | 0
CC(=O)N1CCc2c(sc(NC(=O)Cc3ccccc3)c2C#N)C1 | -6% | 30% | 22 | -1 | -2% | 5
CC(C)C(N)c1csc(Nc2nncc3ccccc23)n1 (configuration not stated) | ? | 16µM* | 0 | 8 | · | 0
CCCC1OC23CCCCC2C(C#N)(C(=N)O3)C1(C#N)C#N (configuration not stated) | 7.3µM* | 16µM* | ? | -3 | 4% | 3
CCC(C)(C)NC(=O)c1ccc(S(=O)(=O)N(C)c2ccccc2OC)cc1 | -20% | -11% | 3 | 9 | 4% | 1
O=C(C1CC(c2ccc(F)cc2)=NO1)N1CCCc2ccccc21 (configuration not stated) | -20% | -28% | -22 | -1 | 2% | 3
Cc1ccc(NC(=O)CCn2nc(C)c(S(=O)(=O)N3CCCCC3)c2C)cc1Cl | ? | 16µM* | · | · | 9% | ·
CN(C)c1ccc(/C=C2/C[N+](C)(C)C/C(=C/c3ccc(N(C)C)cc3)C2=O)cc1 | 2.6µM* | 3.7µM* | -98* | -8 | · | 13
CCCS(=O)(=O)c1c(S(=O)(=O)CCC)c2cc(C(C)(C)C)ccn2c1C(=O)c1ccccc1 | 18µM* | 16µM* | · | · | · | ·
COCCNC(=O)CCC(=O)NNc1nc2ccccc2c2nc(-c3ccccc3)nn12 | ? | ? | 0 | -67* | 5% | -17
Cc1ccc(S(=O)(=O)c2nc(S(=O)(=O)c3ccc(C)cc3)c(N3CCN(CCO)CC3)s2)cc1 | 23µM* | ? | -68* | 2 | 9% | -2
COc1cc(/C=C(\C#N)c2nc3ccccc3[nH]2)cc(OC)c1O | 16µM* | 13µM* | -60* | ? | 5% | ?
Cc1[nH]cnc1C(=O)N/N=C/c1ccc([N+](=O)[O-])s1 | 12µM* | 10µM* | 17 | -10 | · | ?
Cc1cccc(-n2ncc(C(=O)N3CCN(Cc4ccccc4)CC3)c2C2CCN(C(=O)OC(C)(C)C)CC2)c1 | 16µM* | 16µM* | · | · | 1% | ·
CN1CCN(S(=O)(=O)c2ccc(NC(=S)NC(=O)C3CCC3)cc2)CC1 | -17% | ? | 15 | -3 | 3% | 2
O=C(Cn1ncc2c([nH]c3ccccc32)c1=O)NCCc1ccc(Cl)cc1 | -3% | -12% | -9 | 1 | -2% | ·
CC(Oc1ccc(Cl)cc1Cl)C(=O)NNC(=O)c1ccncc1 (configuration not stated) | -4% | -9% | 0 | 22 | · | 3
Nc1ccn([C@@H]2O[C@H](CO)[C@@H](O)[C@@H]2O)c(=O)n1 | 0.12µM* | 0.16µM* | 61 | 0 | 7% | 9
Cc1ccc(C(=O)C2=C(O)C(=O)N(CC3CCCO3)C2c2ccccc2F)o1 (configuration not stated) | 0% | ? | 9 | 7 | 1% | -3
O=C(Nc1ccc2c(c1)oc1ccc(S(=O)(=O)N3CCCC3)cc12)C1CC1 | ? | ? | -57* | -8 | 0% | -4
Cc1nccn1CCN(C)Cc1cn(Cc2ccccc2)nc1-c1ccc2c(c1)OCO2 | ? | ? | -10 | -1 | 4% | ·
Cc1ccc(NS(=O)(=O)c2ccc3[nH]c(=O)[nH]c3c2)cc1 | -17% | -2% | -25 | 2 | 2% | -13
COCCN(C(=O)COC(=O)/C=C/c1ccco1)c1c(N)n(Cc2ccccc2)c(=O)[nH]c1=O | -7% | -9% | 5 | -5 | 25µM* | -5
SMILES | DT40 TDP1 CPT | DT40 TDP1 no CPT | IL1B secr inh | Six1-Eya2 inh | TDP1 block | CtBP-E1A blk
CN(C)c1nc(OCCNC(=O)Nc2ccc(Cl)cc2)nc(N(C)C)n1 | -17% | -14% | 3 | -5 | 5% | 5
CC(C(=O)Nc1ccc2c(c1)OCO2)c1ccc([N+](=O)[O-])cc1 (configuration not stated) | 5% | -28% | -15 | -4 | -6% | -5
COc1cc(C(=O)OCC(=O)N(CC(C)C)C2CCS(=O)(=O)C2)cc(OC)c1C (configuration not stated) | -8% | 0% | 33 | -2 | 32µM* | 4
Fc1cccc(CCN2C(=S)NC[C@@H]2CC2CCCCC2)c1 | ? | ? | ? | 2 | 2% | ·
Cc1ccc(CN2CCc3c(OCc4ccc(F)cc4)cccc3C2=O)cc1 | ? | ? | -62* | 8 | · | 13
COc1cc(-c2coc3c(C(=O)NCc4ccccc4)cccc23)ccc1O | 18µM* | -76% | ? | -25 | · | ?
COc1cc(/C=C(\C#N)c2nc3ccccc3[nH]2)ccc1Oc1ccc([N+](=O)[O-])cn1 | 12µM* | 21µM* | ? | -9 | 2% | -4
Cc1cc(C)c(NC(=O)Cn2c(=O)n(Cc3ccc4c(c3)OCO4)c(=O)c3ccc(C(=O)NC4CCCCC4)cc32)c(C)c1 | -3% | 5% | · | · | 2% | ·
Cc1ccccc1Cn1c(SCc2ccc(C(=O)NC(C)c3ccccc3)cc2)nc2ccncc21 (configuration not stated) | 9.2µM* | 16µM* | · | · | 13% | ·
Cc1cccc(OCC(=O)Nc2ccc3nc(Nc4cccc(Cl)c4)cc(C)c3c2)c1 | ? | ? | · | · | 2% | ·
C=CCn1c(SCC(=O)Nc2c(C)n(C)n(-c3ccccc3)c2=O)nc2sc(C)c(-c3ccccc3)c2c1=O | 29µM* | ? | -30 | 0 | 3% | -1
O=C(CSc1ccc(Cl)cc1)Nc1cccc(NC(=O)c2ccco2)c1 | ? | -26% | -66* | 13 | 4% | 56
CCC(=O)N1CCc2cc(S(=O)(=O)N(C)c3ccc(OC)cc3OC)ccc21 | ? | ? | -4 | 6 | · | 4
COC(=O)[C@H](Cc1ccccc1)NC(=O)C1CCN(C(=O)[C@H](C)NS(=O)(=O)c2ccc(C)cc2)CC1 | -8% | 7% | -50* | 1 | 3% | 1
Cc1ccc(NC(=O)C2CCCN(c3ncnc4c3nc3n4CCCCC3)C2)nc1 (configuration not stated) | 13µM* | 8.2µM* | 25 | -3 | 4% | -8

High-throughput results deposited in PubChem by National Center for Advancing Translational Sciences (NCATS).
